PubChem BioAssay (NCI)
Compounds without any hit were thinned out: in the full panel of roughly 83,000, 20% have a hit.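 Interpretation: 100, growth as untreated; towards 0, rising growth inhibition; 0, no net growth; 0 to -100, cell death. Compounds scoring below 10 were considered active.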 Unmarked numbers belong to inactive results. Activity calls are given as the source filed them.

Assays:
Assay in all cases: NCI-60 one-dose screen, 48 h (100 = growth as untreated, 0 = no growth, -100 = all killed)
[1] = system: HCT-15 colon; settings: 10 µM unless noted
[2] = system: HT29 colon; settings: 10 µM unless noted
[3] = system: SNB-19 CNS; settings: 10 µM unless noted
[4] = system: U251 CNS; settings: 10 µM unless noted
[5] = system: SK-MEL-5 melanoma; settings: 10 µM unless noted
[6] = system: UACC-62 melanoma; settings: 10 µM unless noted
[7] = system: LOX IMVI melanoma; settings: 10 µM
[8] = system: SK-MEL-28 melanoma; settings: 10 µM unless noted
[9] = system: SK-MEL-2 melanoma; settings: 10 µM unless noted
[10] = system: EKVX NSCLC; settings: 10 µM unless noted
[11] = system: SN12C renal; settings: 10 µM unless noted
[12] = system: UO-31 renal; settings: 10 µM unless noted
[13] = system: TK-10 renal; settings: 10 µM unless noted
[14] = system: ACHN renal; settings: 10 µM unless noted
[15] = system: CAKI-1 renal; settings: 10 µM unless noted
[16] = system: A498 renal; settings: 10 µM unless noted
[17] = system: CCRF-CEM leukemia; settings: 10 µM unless noted
[18] = system: MOLT-4 leukemia; settings: 10 µM unless noted
[19] = system: PC-3 prostate; settings: 10 µM unless noted

Structure (SMILES) | growth [1] | growth [2] | growth [3] | growth [4] | growth [5] | growth [6] | growth [7] | growth [8] | growth [9] | growth [10] | growth [11] | growth [12] | growth [13] | growth [14] | growth [15] | growth [16] [%] | growth [17] | growth [18] | growth [19]
Cc1ccc(Cc2cnc(NC(=O)c3ccc(/C=C4\SC(=S)N(C)C4=O)cc3)s2)cc1 | 18.7% | 23.8% | 53.8% | 62.3% | 19.4% | 25.1% | 34.3% | 42.1% | 25.6% | 60% | 30.8% | 37.7% | 61.5% | 31.1% | 38.4% | 107 | 32.3% | 24.1% | 
COc1ccc(-c2ccc(SCC(=O)NCCc3ccc(S(N)(=O)=O)cc3)nn2)cc1 | 110% | 96.5% | 77.4% | 91.1% | 52.9% | 75.8% |  | 89.1% | 79.8% | 93.9% | 87.3% | 76.8% | 87.9% | 89.3% | 90.6% | 123 | 66% | 68.2% | 81.8%
CCN(CC)CCOc1ccc(Nc2ncc3cc(-c4ccc(O)c(C#N)c4)c(=O)n(C)c3n2)cc1 | 86.2% | -58.4% (active) | 108% | -61.2% (active) | 43.8% | 92.1% | 47% | 79.8% | 105% | 139% | 69.5% | 67.6% | 96.8% | 40.1% | 45.9% | 113 | -25.5% (active) | 3.63% (active) | 
C=C1CC[C@@H]2[C@]3(C)COC(c4ccccc4)O[C@@H]3CC[C@@]2(C)[C@@H]1C/C=C1/C(=O)OCC1OC(C)=O (stereo not given in full) | -87.3% (active) | -93.1% (active) |  | -89.9% (active) | -45.1% (active) | -82.7% (active) | -100% (active) | -86.9% (active) | -61.5% (active) | 21.8% | -96.9% (active) | -94.1% (active) | -21.2% (active) | -100% (active) | 20.6% | 129 | -29.3% (active) |  | -41.4% (active)
CC1(c2cc3cc(Br)ccc3oc2=O)NC(=O)c2c(/C=C/C(=O)OC3CC4CCC3(C)C4(C)C)cccc2N1 (stereo not given) | 82.9% | 88.7% | 72% | 69.8% | 74.5% | 79.8% | 84.5% |  | 92.7% | 62.1% | 75.5% | 59.8% | 104% | 76.6% | 78.2% | 142 |  | 47% | 36.5%
COc1c(F)ccc(C(=O)Nc2ccc3nc(NC(=O)C4CCCN(S(=O)(=O)c5ccc(C(F)(F)F)cc5)C4)sc3c2)c1F (stereo not given) | 85.7% | 79.1% |  | 76% | 84.9% | 65.8% | 83.3% | 92.3% | 84.7% | 103% | 82.4% | 55.3% | 99.9% | 72.3% | 61.2% | 96.7 | 89.5% | 47.2% | 57.7%
COc1ccc(-c2nc3cc(C)ccc3n2CC(=O)N=Nc2c(O)[nH]c3ccc(OC)cc23)cc1 | -86.5% (active) | -20% (active) |  | -80.2% (active) | -95.9% (active) | -86.5% (active) |  | -97.8% (active) | -14% (active) | -25.5% (active) | -95.1% (active) | -29.4% (active) | -3.46% (active) | -73.9% (active) | -51.3% (active) | 52.3 | 38.5% | -46.2% (active) | -52.4% (active)
COc1ccc(-c2ccc(SCC(=O)Nc3ccc(S(N)(=O)=O)cc3Br)nn2)cc1 | 84.5% | 95.7% | 23.4% | 52.4% | 94.3% | 83.2% | 98.8% | 99.2% | 68.9% | 78% | 88.4% | 88.3% | 116% | 86.7% | 63.1% | 89.8 | 98.7% | 93.7% | 
CC(=O)c1cccc(NC(=O)CCC(=O)NS(=O)(=O)c2ccc(C)cc2)c1 | 107% | 106% | 98.5% | 104% | 109% | 102% | 104% |  | 115% | 99.5% | 111% | 92.5% | 103% | 105% | 101% | 137 | 99% | 107% | 105%
N/C(=N\N=C\c1ccc([N+](=O)[O-])cc1)c1c(N)nc(=S)[nH]c1-c1ccc(Cl)cc1Cl | 103% | 116% | 74.9% | 67% | 104% | 84.7% |  | 113% | 93.4% | 98.9% | 96.1% | 98.3% | 142% | 88.9% | 78.9% | 160 | 106% | 94% | 96.8%
COc1ccc2c(c1)c(-c1cc3nc(-c4cn(C)c5ncc(Br)cc45)cc(N)n3n1)cn2C | -48% (active) | -88.5% (active) | -16.9% (active) | -57.3% (active) | -88.1% (active) | -82.2% (active) | -100% (active) |  | -68.6% (active) | -51.6% (active) | -75.3% (active) | -58.1% (active) | -40.8% (active) | -92.3% (active) | -39.9% (active) | 86.8 | -29.2% (active) | -43.6% (active) | 
COc1c(F)ccc(C(=O)Nc2ccc3nc(NC(=O)C4CCCN(S(=O)(=O)c5ccc(Br)c(F)c5)C4)sc3c2)c1F (stereo not given) | 73.6% | 78.2% |  | 69.8% | 85.7% |  | 78.9% | 99.6% | 88.6% | 88.5% | 87.7% | 72.1% | 122% | 81.5% | 72.7% | 112 | 87.4% |  | 62.6%
CCOC(=O)c1ccc(Nc2nc(NN)nc(-c3ccc(OC)cc3)c2C#N)cc1 | 106% | 115% | 92.2% | 106% | 90.1% | 93.4% | 114% | 113% | 114% | 118% | 114% | 93.8% | 120% | 113% | 105% | 118 |  | 36.1% | 
CN1C(=O)/C(=C/c2ccc(C(=O)Nc3ncc(Cc4ccc(Cl)cc4Cl)s3)cc2)SC1=S | 25.7% | 19.7% | 66.6% | 72.7% | 17.1% | 8.83% (active) | 29.7% |  | 19.7% | 63% | 36.1% | 40.4% | 71.4% | 31.3% | 30.1% | 87.6 | 40.2% | 31.1% | 38.9%
COc1ccccc1C(=O)NN1C(=O)/C(=C/C2=Cc3ccccc3OC2)SC1=S | 114% | 110% | 97.6% | 101% | 104% | 91.8% |  | 109% | 109% | 105% | 104% | 74% | 124% | 103% | 45.5% | 134 | 93.7% | 100% | 91.2%
C=C1CC[C@@H]2[C@]3(C)COC(c4ccco4)O[C@@H]3CC[C@@]2(C)[C@@H]1C/C=C1/C(=O)OCC1OC(C)=O (stereo not given in full) | -59% (active) | -46% (active) | 75.9% | 8.15% (active) | 43.9% | 34.5% |  | 59.6% | 59.5% | 89.3% | 3.28% (active) | 35.4% | 111% | 33.9% | 36.1% | 129 |  | 2.43% (active) | 18.8%
